# HP1b binding inh: blocks HP1-beta chromodomain binding to methylated histone tails; 390,000 compounds, 0.56% hits; P83916; Potency, µM (doses to about 114 µM), without a hit: at the highest dose activity change, negative = inhibition, most hits filed as inhibitors; AlphaScreen HP1-beta / biotin-H3K9me3 peptide binding; AID 540317; also: nearly all actives have a fitted effect of over 70% in size
#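 AlphaScreen: HP1-beta (50 nM) preformed 30 min with biotin-H3(1-18)K9me3 peptide (50 nM) in PBS pH 7.4, 0.01% Tween-20. Compound added for 30 min at RT, then streptavidin donor/nickel chelate acceptor beads (10 ug/mL) for 30 min.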
# PLK1 PBD block: blocks phosphopeptide binding to human PLK1 polo-box domain. Potency, µM, for the others: max response, negative = inhibition, hits mostly inhibitors. P53350. 360,000 compounds, 2.8% hits. AID 720504. Plk1 PBD binding of FITC phosphopeptide, fluorescence polarization; also: series mostly up to about 57 µM; % is scaled to controls: 0 for no effect and ±100 for the full control effect; nearly all actives have a fitted effect of over 65% in size
# BAZ2B block: inhibitors of human BAZ2B bromodomain; Q9UIF8; AlphaScreen BAZ2B-H3K14Ac peptide displacement; Potency, µM (highest dose often 114 µM), for inactives: top-dose activity change, negative = inhibition, actives largely listed as inhibitors; 360,000 compounds, 4.4% hits; AID 504333; also: % is scaled to controls: 0 for no effect and ±100 for the full control effect; nearly all actives have a fitted effect of over 60% in size
#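 Compounds, titrated to a top concentration of 110 uM, were incubated 30 min at room temperature with preformed BAZ2B/acetyl-K14 H3 peptide complex (50 nM each). Proximity signal was measured by AlphaScreen after 20 min with beads.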
# G9a block: blocks human histone lysine methyltransferase G9a. Q96KQ7. G9a H3K9 monomethylation, AlphaScreen, 2 h. Potency, µM (doses to about 102 µM), inactives show top-dose activity, negative = inhibition, usual class: inhibitors. 350,000 compounds, 8.8% hits. AID 504332; also: % is scaled to controls: 0 for no effect and ±100 for the full control effect; nearly all actives have a fitted effect of over 75% in size
#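 Readings reflect AlphaScreen signal from monomethyl-H3K9 antibody detection. HMT at 20 nM; substrate b-H3K9 500 nM; cofactor SAM 20 uM; 2 h RT reaction; compounds tested as titrations in qHTS with 15 min preincubation.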
# Sfp PPTase inh: Sfp phosphopantetheinyl transferase inhibition; Biochemical Sfp PPTase activity, qHTS; Potency, µM, inactives show largest response in the series, negative = inhibition, most hits filed as inhibitors; 310,000 compounds, 3.5% hits;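 also: the enzyme is Sfp with the accession as filed and its product quenches rhodamine fluorescence; 0% = enzyme reaction without inhibitor and -100% = no enzyme wells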
#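 Step 1, compound plus 15 nM Sfp-PPTase, 15 min, room temperature. Step 2, add rhodamine-CoA (5 uM) and BHQ-2-YbbR (12.5 uM). Step 3, read 525/598 nm fluorescence at 0 and 30 min.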
# JMJD2A Tudor inh: JMJD2A Tudor domain (human) inhibition | O75164 | AlphaScreen JMJD2A-Tudor / H3K4me3 peptide binding | Potency, µM (doses to about 114 µM), for inactives: top-dose activity change, negative = inhibition, usual class: inhibitors | 390,000 compounds, 4.4% hits; also: % is scaled to controls: 0 for no effect and ±100 for the full control effect; nearly all actives have a fitted effect of over 50% in size
# The depositor's hits bear a star; ? = inconclusive; . = not tested or not shown; ! = not confirmed by another sample; [ ] = dose if it differs, or a comment. In the library only some 12% were active in any assay of this set; here they are far more common. Calls follow the shape of the dose curve; as a rule, active = well fitted curve in the direction sought with a large enough effect; inconclusive = small, poorly fitted or top-dose-only effect, or another doubt; inactive = no such curve, though single readings can be large; an effect the other way counts as inactive or inconclusive. Potency is read from the fitted curve at half-maximal effect.
SMILES,HP1b binding inh,PLK1 PBD block,BAZ2B block,G9a block,Sfp PPTase inh,JMJD2A Tudor inh
CCN(CC)S(=O)(=O)c1ccc2c(c1)N(CC(=O)N1CCN(c3ccc(OC)cc3)CC1)C(=O)CO2,1%,.,-19%,-47%[59 µM],.,-26%
Cc1nc(SCC(O)CCl)c([N+](=O)[O-])[nH]1 (configuration not stated),13%,-6%,-19%,?,14%,-19%
CNS(=O)(=O)c1cn(CC(=O)Nc2ccc(OC)cc2OC)cc1S(=O)(=O)NC,30%,.,-13%,0%[59 µM],.,-4%
CCOc1ccc(C(=O)CSCCC(=O)O)cc1,45%,-14%,.,32µM*,25µM*,-12%
CCOC(=O)N1CCc2c(sc3c2c(=O)n(-c2ccc(CC)cc2)c(=O)n3CC(=O)c2ccc(F)cc2)C1,28%,.,-2%,13%[59 µM],.,-16%
Cc1c(C(=O)N(C)C)c2cc(Cl)ccc2n1O,18%,-20%,3%,?,3%,-7%
CCCC[C@H]1C[C@@H]1[C@@H]1N(C(C)=O)[C@H](c2cccc(OC)c2)CC12CC2,.,.,.,.,6%,.
CCN1C(=O)/C(=C\c2cn(CCC#N)nc2-c2ccc(F)cc2)SC1=S,?,?,35µM*,35µM*,?,22µM*
Cc1ccccc1-c1nn[nH]n1,26%,-5%,2%,-10%,18%,-23%
CN(C)C(=O)CSc1nc(-c2ccccc2)c(-c2ccccc2)o1,?,0%,?,13µM*,-5%,-19%[11.4 µM]
Cc1cc(Cn2ccnc2)c(C)c([N+](=O)[O-])c1Cn1ccnc1,31%,-13%,79µM*,11%,9%,-9%
O=C1CCC2=C1C(c1ccccc1Cl)N=C(Nc1nc3ccccc3o1)N2 (configuration not stated),.,.,.,.,.,-23%
CCOC(=O)N1CCN(C/C(Cl)=C/c2ccccc2)CC1,50µM*,7%,?,.,?,1.8µM*
O=C(Nc1ccc(F)cc1)Nc1nnc(Cc2ccccc2F)s1,-3%,17µM*,-21%,19%[59 µM],-5%,?
CCc1ccc(NC(=S)NNC(=O)c2ccccc2OC(F)F)cc1,.,.,6%,13µM*,10%,.
O=C(NCc1ccco1)C1Cc2ccccc2CN1S(=O)(=O)c1ccccc1F (configuration not stated),?,-29%,.,.,.,40µM*
Cn1cccc1-c1cc(C(=O)N2CCc3c([nH]c4ccccc34)C2c2ccccn2)[nH]n1 (configuration not stated),?,-10%,35µM*,35µM*,?,50µM*
O=C(COC(=O)c1ccc(Cl)nc1)Nc1ccc2c(c1)OCCO2,20%,-10%,-2%,18%[12.7 µM],.,-13%
CCN(CC)c1ccc(/C=N/N=C(N)N)c(O)c1,0%,7%,-38%,-50%,6%,?
CCn1nc(C)c2c(-c3ccccc3)cc(=O)n(C(C)C(=O)NCc3cccc(OC)c3)c21 (configuration not stated),9%,.,-15%,0%[59 µM],.,-20%
CC(=O)Nc1ccc(NC(=O)c2cccc3ccccc23)cc1,32%,1%,-14%,8%,29%,?
CCOC(=O)C1CCCN(Cc2cc(Br)c(OC)cc2OC)C1 (configuration not stated),?,-3%,50µM*,?,-21%,2.8µM*
Cc1cccc(NC(=O)CN2C(=O)N/C(=C\c3ccc(-c4cccc(C(=O)O)c4)o3)C2=O)c1,5%,?,-20%,45µM*,40µM*,-18%
O=C(NNc1cccc(Cl)n1)c1ccc(Cl)nc1,39%,-9%,12%,12%[59 µM],-3%,?
CN(C)c1cc[n+](CC(=O)Nc2ccc(OC(F)F)cc2)cc1,-5%,-17%,50µM*,.,-3%,?
SMILES,HP1b binding inh,PLK1 PBD block,BAZ2B block,G9a block,Sfp PPTase inh,JMJD2A Tudor inh
NC(N)=NCCC[C@H](N)C(=O)N1CCC[C@H]1C(=O)N1CCC[C@H]1C(=O)NCC(=O)N[C@@H](Cc1ccccc1)C(=O)N[C@@H](CO)C(=O)N1CCC[C@H]1C(=O)N[C@@H](Cc1ccccc1)C(=O)O,.,.,.,.,-1%,.
C[C@@H]1O[C@@H](OC2C(O)C(OCCc3ccc(O)c(O)c3)OC(CO)C2OC(=O)/C=C/c2ccc(O)c(O)c2)[C@H](O)[C@H](O)[C@H]1O (some centres not stated),.,.,32µM*,?,.,.
COc1ccccc1Nc1nc(C)cs1,-21%,17µM*!,79µM*!,3%[2.33 µM],45µM*,-15%
Cc1ccc(S(=O)(=O)/N=C2/C=C(Sc3ncn[nH]3)C(=O)c3ccccc32)c(C)c1,.,.,45µM*,0.89µM*,3.5µM*,.
COC(=O)C(C)n1cnc2c(nnn2-c2ccccc2)c1=O (configuration not stated),32%,-5%,-5%,89µM*,8%,-3%
O=[N+]([O-])c1cccc(-c2nc3ccc([N+](=O)[O-])cc3[nH]2)c1,-2%,9.5µM*,7%,79µM*,9%,20µM*
Cc1cccc2cc(C(c3nnnn3CC3CCCO3)N3CCc4ccccc4C3)c(=O)[nH]c12 (configuration not stated),18%,-20%,-3%,3.2µM*,20µM*,-36%
COc1cc(NC(=O)C2=C(N3CCOCC3)/C(=C\c3ccc(N(C)C)cc3)CCC2)cc(OC)c1OC,?,-15%,40µM*,?,-20%,28µM*
CCN(CC)c1ccc(NC(=O)c2cc(CN3CCCC3)on2)c(C)c1,14%,.,?,14µM*,.,?
COc1ccc(Cc2nnc(NC(=O)c3ccccc3)s2)cc1OC,10%,-9%,-4%,12%,-12%,-16%
O=C(O)c1cn(C2CC2)c2cc(N3CCN(S(=O)(=O)c4ccc5c(c4)OCCO5)CC3)c(F)cc2c1=O,-19%,-3%,50µM*,5%[12.7 µM],10%,?
COc1ccccc1Cn1cc(C(=O)c2ccc(C)cc2)c(=O)c2cc3c(cc21)OCCO3,6%,.,-30%,-39%[59 µM],.,-29%
COc1ccc(CCCNC(=O)C2Cc3c(-c4ccccc4)ccnc3O2)cc1 (configuration not stated),.,-3%,.,.,.,.
Oc1ccc(/C=C\c2cc(O)cc(O)c2)cc1,.,.,.,-41%[5.15 µM],-3%,.
Cc1cccc(C)c1NC(=O)C(c1ccccc1)N1CCN(c2ccc(C(F)(F)F)cn2)CC1 (configuration not stated),.,-3%,.,.,.,.
CC(=O)c1sc(NC(=O)C2CSC3(C)CCC(=O)N23)nc1-c1ccccc1 (configuration not stated),4%,-9%,-6%,?,.,-31%
O=C(Cc1ccc(F)cc1)Nc1cccc(-c2cn3c(n2)SCC3)c1,-18%,-14%,?,10µM*,1%,-21%
COCCCN(C(=O)c1cc(Cl)nc2ccccc12)c1c(N)n(Cc2ccccc2)c(=O)[nH]c1=O,27%,-9%,-3%,-33%,.,-17%

# From PubChem
